From PubChem BioAssay (Tox21)
Inconclusive results are not listed. Entries that show only a call come without a potency. The source made the active and inactive calls. Calls come from the whole dose curve; as a rule, active = well fitted curve in the direction sought with a large enough effect in the repeat runs; inconclusive = weak or mixed curves; inactive = no such curve, though single readings can be large; an effect the other way counts as inactive or inconclusive.

Assay: A CellTox Green Cytotoxicity Assay to monitor cytotoxicity in HepG2 cells - 16 hour (AID 1224876); note: nearly all actives have a fitted effect of over 45% in size
Details: CellTox Green fluorescence; series mostly up to 76.8 µM
In short: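 Using 1536-well format, dye-containing HepG2 suspension was seeded, allowed 5 h at 37 C/5% CO2, dosed by pintool with compounds, positive and negative controls, and imaged for fluorescence across 40 h.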
Potency is the fitted concentration of half-maximal effect.

SMILES	Potency
C=CC(=O)NCOCC(C)C	inactive
CC(C)C(OC(=O)c1ccccc1)C(C)(C)COC(=O)c1ccccc1 (configuration not stated)	inactive
C=CCNc1nc(NCC=C)nc(N2CCN(C(c3ccc(F)cc3)c3ccc(F)cc3)CC2)n1	inactive
Fc1ccccc1[C@@H](F)COC1CCC(Nc2ncnc3[nH]ncc23)CC1 (some centres not stated)	inactive
CC1=CC(O)CC(C)(C)C1 (configuration not stated)	inactive
O=c1[nH]c2ccc(S(=O)CCN3CCC(Cc4ccc(F)cc4)CC3)cc2o1 (configuration not stated)	inactive
O=[N+]([O-])c1cccc(S(=O)(=O)NCCNS(=O)(=O)c2cccc([N+](=O)[O-])c2)c1	inactive
CC(C)(C)C(=O)O	inactive
C(=C\c1ccccc1)/CN1CCN(C(c2ccccc2)c2ccccc2)CC1	inactive
COc1cc2ncnc(Nc3ccc(F)c(Cl)c3)c2cc1OCCCN1CCOCC1	23.9 µM (active)
CC1CC(=O)NN=C1c1ccc(NCC(C)(C)NCC(O)COc2cc(Cl)ccc2C#N)cc1 (configuration not stated)	inactive
CC(CCc1ccc2c(c1)OCO2)NN (configuration not stated)	inactive
CCCCCCCCCOC(C)=O	inactive
O=C(CCC1CCN(Cc2ccccc2)CC1)c1ccc2c(c1)NCCCC2	inactive
CCCCCCOC(=O)C(C)C	inactive
CCCOC(=O)c1ccc(C(=O)OCCC)nc1	inactive

SMILES	Potency
CO/N=C1\CN(c2nc3c(cc2F)c(=O)c(C(=O)O)cn3C2CC2)CC1CN (configuration not stated)	inactive
CCCCCCCCCCCC[N+](C)(C)CCCS(=O)(=O)[O-]	inactive
C/C=C/C=C/CCCCCCCO	inactive
CCOC(=O)CC(=O)C(=O)OCC	inactive
Nc1nccs1	inactive
Cc1ccc(Nc2nccc(N(C)c3ccc4c(C)n(C)nc4c3)n2)cc1S(N)(=O)=O	inactive
O=S1OCCO1	inactive
CC1CC(O)CC(C)(C)C1 (configuration not stated)	inactive
CCCCC(=O)O[C@]1(C(=O)CO)[C@@H](C)C[C@H]2[C@@H]3CCC4=CC(=O)C=C[C@]4(C)[C@@]3(F)[C@@H](O)C[C@@]21C	inactive
CC(=O)[C@H]1CC[C@H]2[C@@H]3C[C@H](C)C4=CC(=O)CC[C@]4(C)[C@H]3[C@@H](O)C[C@]12C	inactive
CC(=O)Oc1ccc2c(c1)CC[C@@H]1[C@@H]2CC[C@]2(C)[C@@H](O)CC[C@@H]12	inactive
CNC(=O)N(c1ccccc1)c1ccccc1	inactive
CC(=O)OCC(=O)[C@H]1CC[C@H]2[C@@H]3CCC4=CC(=O)CC[C@]4(C)[C@H]3CC[C@]12C	inactive
CCCC1C(CC)=CC(CC)=CN1c1ccccc1 (configuration not stated)	inactive
C1COCO1	inactive
O=C(c1ccc(O)cc1)c1ccc(Cl)cc1	inactive

Assay: qHTS RealTime-Glo MT Cell Viability Assay in HepG2 cells - 32 hour (AID 1224877); note: nearly all actives have a fitted effect of over 55% in size
Details: RealTime-Glo luminescence; series mostly up to 76.8 µM
In short: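 HepG2 suspension premixed with RealTime-Glo reagents is plated at 600 cells per well and left 5 h at 37 C/5% CO2. Compounds in DMSO then go in, and bioluminescence reflecting viable cell number is recorded over 40 h.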

SMILES	Potency
C=CC(=O)NCOCC(C)C	inactive
CC(C)C(OC(=O)c1ccccc1)C(C)(C)COC(=O)c1ccccc1 (configuration not stated)	inactive
C=CCNc1nc(NCC=C)nc(N2CCN(C(c3ccc(F)cc3)c3ccc(F)cc3)CC2)n1	inactive
CCCCN(CCCC)C(=S)SSC(=S)N(CCCC)CCCC	inactive
Fc1ccccc1[C@@H](F)COC1CCC(Nc2ncnc3[nH]ncc23)CC1 (some centres not stated)	inactive
CC1=CC(O)CC(C)(C)C1 (configuration not stated)	inactive
O=c1[nH]c2ccc(S(=O)CCN3CCC(Cc4ccc(F)cc4)CC3)cc2o1 (configuration not stated)	inactive
CCOC(=O)N1CCC(n2c(=O)[nH]c3cc(Cl)ccc32)CC1	inactive
NC(=O)N(O)[C@@H]1C=C[C@H](Oc2cccc(Oc3ccc(F)cc3)c2)C1	inactive
CCCCC(CC)C(=O)OCCOCCOCCOCCOC(=O)C(CC)CCCC (configuration not stated)	inactive
O=[N+]([O-])c1cccc(S(=O)(=O)NCCNS(=O)(=O)c2cccc([N+](=O)[O-])c2)c1	inactive
CCCCC1C(=O)N(c2ccccc2)N(c2ccc(O)cc2)C1=O (configuration not stated)	16.9 µM (active)
CC(C)(C)C(=O)O	inactive
C(=C\c1ccccc1)/CN1CCN(C(c2ccccc2)c2ccccc2)CC1	inactive
COc1cc2ncnc(Nc3ccc(F)c(Cl)c3)c2cc1OCCCN1CCOCC1	23.9 µM (active)
CC1CC(=O)NN=C1c1ccc(NCC(C)(C)NCC(O)COc2cc(Cl)ccc2C#N)cc1 (configuration not stated)	inactive
CC(CCc1ccc2c(c1)OCO2)NN (configuration not stated)	inactive
O=C(N[C@@H](c1ccccc1)[C@@H]1CCCCN1)c1cccc(C(F)(F)F)c1Cl	43.6 µM (active)
CCCCCCCCCOC(C)=O	inactive
O=C(CCC1CCN(Cc2ccccc2)CC1)c1ccc2c(c1)NCCCC2	inactive

SMILES	Potency
CCCCCCOC(=O)C(C)C	inactive
CCCOC(=O)c1ccc(C(=O)OCCC)nc1	inactive
CO/N=C1\CN(c2nc3c(cc2F)c(=O)c(C(=O)O)cn3C2CC2)CC1CN (configuration not stated)	inactive
CCCCCCCCCCCC[N+](C)(C)CCCS(=O)(=O)[O-]	inactive
C/C=C/C=C/CCCCCCCO	inactive
CCOC(=O)CC(=O)C(=O)OCC	inactive
O=C1NCCN1	inactive
Nc1nccs1	inactive
Cc1ccc(Nc2nccc(N(C)c3ccc4c(C)n(C)nc4c3)n2)cc1S(N)(=O)=O	inactive
O=S1OCCO1	inactive
CC1CC(O)CC(C)(C)C1 (configuration not stated)	inactive
CCCCC(=O)O[C@]1(C(=O)CO)[C@@H](C)C[C@H]2[C@@H]3CCC4=CC(=O)C=C[C@]4(C)[C@@]3(F)[C@@H](O)C[C@@]21C	inactive
CC(=O)[C@H]1CC[C@H]2[C@@H]3C[C@H](C)C4=CC(=O)CC[C@]4(C)[C@H]3[C@@H](O)C[C@]12C	inactive
CC(=O)Oc1ccc2c(c1)CC[C@@H]1[C@@H]2CC[C@]2(C)[C@@H](O)CC[C@@H]12	inactive
CNC(=O)N(c1ccccc1)c1ccccc1	inactive
CC(=O)OCC(=O)[C@H]1CC[C@H]2[C@@H]3CCC4=CC(=O)CC[C@]4(C)[C@H]3CC[C@]12C	inactive
CCCCCCCCCCCC[N+](C)(C)CC(=O)[O-]	inactive
CCCC1C(CC)=CC(CC)=CN1c1ccccc1 (configuration not stated)	inactive
C1COCO1	inactive
O=C(c1ccc(O)cc1)c1ccc(Cl)cc1	inactive
